These results are taken from PubChem BioAssay (EPA / NIEHS).

The source made the active and inactive calls. Rule for the calls: active = hit-call score of the fitted dose curve at least 0.9, where 1 is the maximum; inactive = score below 0.9.

The AC50 is the midpoint of the concentration-response curve, whichever way the signal moves.

Read-out in the assay: Intercellular Adhesion Molecule 1 (ICAM1), ICAM1 (gene 3383)
Kind of assay: BSK_3C_ICAM1: BioMAP Diversity Plus: 3C Assay for Intercellular Adhesion Molecule 1 (ICAM1) Biomarker Activity (AID 2283003). Particulars: primary human endothelial cells (HUVEC); actives raise or lower the signal. On the procedure: BSK_3C is a cell-based, multiplexed-readout assay that uses umbilical vein endothelium, a human vascular primary cell, with measurements taken at 24 hours after chemical dosing in a 96-well plate.BSK_3C_ICAM1 is an assay component measured in the BSK_3C assay. It measures ICAM-1 antibody related to regulation of gene expression using ELISA technology.Data from the assay component BSK_3C_ICAM1 was analyzed into 1 assay endpoint. This assay endpoint, BSK_3C_ICAM1, was analyzed with bidirectional fitting relative to DMSO as the negative control and baseline of activity. Using a type of binding reporter, gain or loss-of-signal activity can be used to understand changes in the signaling as they relate to the gene ICAM1. Furthermore, this assay endpoint can be referred to as a primary readout, because this assay has produced multiple assay endpoints where this one serves a signaling function. To generalize the intended target to other relatable targets, this assay endpoint is annotated to the cell adhesion molecules intended target family, where the subfamily is Immunoglobulin CAM.
The levels of cell surface (or secreted, indicated by the prefix "s") biomarker endpoints were measured by ELISA. Overt cytotoxicity to cells in confluent adherent cultures (all systems other than the BT system) was assessed by measuring total protein levels using sulforhodamine B (SRB) staining in parallel cultures at the time of biomarker measurements, indicated as SRB endpoints. For proliferation assays for adherent cell types, individual cell types are cultured at sub-confluence and relative cell numbers quantified by SRB staining at time points optimized for each system (48 h: 3C and CASM3C systems; 72 h: BT and HDF3CGF systems; 96 h: SAg system). SRB was performed by staining cells with 0.1% SRB after fixation with 10% TCA and reading wells at 560 nm.Viability and proliferation of PBMC (T cells) was quantified by Alamar Blue reduction for the SAg and BT systems. For PBMC viability (referred to as PBMC Cytotoxicity within the assay endpoint names), cells were plated (75,000/well in a 96-well plate) and then chemical samples added for 1 h before addition of activators, SEB and TSST-1 (20 ng/mL final concentration each). Cells were incubated for 90 h. Then, Alamar Blue (20 uL/well) (Invitrogen, Cat DAL1100) was added for 6 h, and the plates were read with a fluorescence microplate reader at 546/580 nm (excitation/emission). For PBMC proliferation, cells were plated and activated as above but incubated for only 16 h prior to addition of Alamar Blue. Plates were read after 6 h.
Regarding `CON=C(C(=O)OC)c1ccccc1CON=C(C)c1cccc(C(F)(F)F)c1`, the result was inactive. Same read-out and setting: the result for `CCOP(=S)(OCC)OC(Cl)C(Cl)(Cl)Cl` (stereo not given) reads “inactive”. The same measure, in the same setting: the result for `CCc1cccc(CC)c1N(COC)C(=O)CCl` reads “inactive”; that for `CN(C)[C@@H]1C(=O)C(C(N)=O)=C(O)[C@@]2(O)C(=O)C3=C(O)c4c(O)cccc4[C@@](C)(O)[C@H]3[C@H](O)[C@@H]12`, “inactive”. Still for that read-out and setting: the result for `CCOP(=S)(Oc1cnc(C(C)(C)C)nc1)OC(C)C` (stereo not given) reads “inactive”; that for `COc1cc(OC)nc(Sc2cccc(Cl)c2C(=O)O)n1`, “inactive”; that for `FC(F)C(F)(F)OCC(Cn1cncn1)c1ccc(Cl)cc1Cl` (stereo not given), “inactive”. As for `CCOC(=O)COc1cc(-c2nn(C)c(OC(F)F)c2Cl)c(F)cc1Cl`, the outcome was inactive.

With `CSC1=N[C@@](C)(c2ccccc2)C(=O)N1Nc1ccccc1`, the result was inactive. The same measure, in the same setting: the result for `COP(=O)(NC(C)=O)SC` (stereo not given) reads “inactive”. In the case of `COP(=O)(OC)OC(Br)C(Cl)(Cl)Br` (stereo not given), the AC50 is 36.4 µM (active).

Turning to `CCCOc1nn(C(=O)NS(=O)(=O)c2ccccc2C(=O)OC)c(=O)n1C`, the outcome was inactive.

On to `CSc1nc(NC(C)C)nc(NC(C)C)n1`, for which the outcome was inactive.

For `CCc1cccc(C)c1N(C(=O)CCl)C(C)COC` (stereo not given), the result was inactive. On the same count and under the same terms, the result for `C#CCC1=C(C)C(OC(=O)C2C(C=C(C)C)C2(C)C)CC1=O` (stereo not given) reads “inactive”; that for `CCCCOC(=O)c1ccccc1C(=O)O`, “inactive”. Still for that read-out and setting: in the case of `Cc1ccn2nc(S(=O)(=O)Nc3c(F)cccc3F)nc2n1` it was “inactive”; in that of `CCOP(=S)(OCC)Oc1ccc2c(C)c(Cl)c(=O)oc2c1`, “inactive”; in that of `COc1cccc(C(=O)NN(C(=O)c2cc(C)cc(C)c2)C(C)(C)C)c1C`, “inactive”. Still for that read-out and setting: in the case of `Nc1c(Cl)cc([N+](=O)[O-])cc1Cl` it was “inactive”. With `Cc1nn(-c2cc(NS(C)(=O)=O)c(Cl)cc2Cl)c(=O)n1C(F)F`, the result was inactive.

Consider `CCOC(=O)CC(SP(=O)(OC)OC)C(=O)OCC` (stereo not given), for which the result was inactive. On the same count and under the same terms, the result for `CCNc1nc(Cl)nc(NC(C)(C)C#N)n1` reads “inactive”; that for `CCC(CC)Nc1c([N+](=O)[O-])cc(C)c(C)c1[N+](=O)[O-]`, “inactive”.

Turning to `CSc1nnc(C(C)(C)C)c(=O)n1N`, the result was inactive. In the case of `CCCCSP(=O)(SCCCC)SCCCC`, the result was inactive.

Turning to `CCC(=NOC/C=C/Cl)C1=C(O)CC(C2CCOCC2)CC1=O` (stereo not given), the outcome was inactive. Same read-out and setting: the result for `CC(C)[C@H](C(=O)O[C@H](C#N)c1cccc(Oc2ccccc2)c1)c1ccc(Cl)cc1` reads “inactive”. The same measure, in the same setting: the result for `CN1COCN(Cc2cnc(Cl)s2)C1=N[N+](=O)[O-]` reads “inactive”; that for `CCOP(=O)(NC(C)C)Oc1ccc(SC)c(C)c1` (stereo not given), “inactive”. As for `CCOP(=S)(OCC)SCCSCC`, the result was inactive. `CNc1cnn(-c2cccc(C(F)(F)F)c2)c(=O)c1Cl`: the result was inactive. Still for that read-out and setting: in the case of `COP(=O)(OC)C(O)C(Cl)(Cl)Cl` (stereo not given) it was “inactive”; in that of `CNC(=O)Oc1cccc2c1OC(C)(C)O2`, “inactive”. On the same count and under the same terms, in the case of `O=c1ccc(=O)[nH][nH]1` it was “inactive”; in that of `CC(=NC#N)N(C)Cc1ccc(Cl)nc1`, “inactive”; in that of `CCCSP(=O)(OCC)SCCC`, “inactive”. Consider `CNC(=O)ON=C(SC)C(=O)N(C)C`, for which the result was inactive. In the case of `C[Si](Cn1cncn1)(c1ccc(F)cc1)c1ccc(F)cc1`, the result was inactive.

In the case of `CC(C)N(C(=O)SCC(Cl)=C(Cl)Cl)C(C)C`, the AC50 was 30.9 µM (active).
